Measurements published in PubChem BioAssay AID1159580 (chemical genetic matrix, 2015).
About 2,000 (36%) of roughly 5,500 compounds were called active. Roughly 18% stayed inconclusive and do not appear here. Rule as the data show it: active = normalized growth mostly below about 0.91 (no sharp cut-off); inconclusive = no clear call, values can overlap the other calls; inactive = mostly above about 0.92. This is one part of the list.

Test: chemical genetic growth profiling, strain panel (AID 1159580);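 also: tested at 20 µM; growth read once vehicle control cultures reached saturation at 30 °C; 1 = growth at the plate median or of vehicle wells; lower values mean less growth of the strain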
Conditions: S. cerevisiae deletion strains, growth OD

Measured: normalized growth

COC(=O)[C@H](c1ccccc1Cl)N1CCc2sccc2C1
inactive: locus YAL021C, strain ccr4, stronger effect = lower value 0.993 | locus YAL026C, strain drs2, stronger effect = lower value 0.99 | locus YAL030W, strain snc1, stronger effect = lower value 0.982 | locus YBL061C, strain skt5, stronger effect = lower value 0.994 | locus YBR009C, strain hhf1, stronger effect = lower value 0.989 | locus YBR023C, strain chs3, stronger effect = lower value 0.981 | locus YBR171W, strain sec66, stronger effect = lower value 0.973 | locus YBR231C, strain swc5, stronger effect = lower value 0.998 | locus YBR279W, strain paf1, stronger effect = lower value 0.986 | locus YCL011C, strain gbp2, stronger effect = lower value 0.968 | locus YCL016C, strain dcc1, stronger effect = lower value 0.993 | locus YCL069W, strain vba3, stronger effect = lower value 0.991 | locus YCR088W, strain abp1, stronger effect = lower value 0.976 | locus YDL005C, strain med2, stronger effect = lower value 0.991 | locus YDL040C, strain nat1, stronger effect = lower value 0.961 | locus YDR001C, strain nth1, stronger effect = lower value 0.985 | locus YDR069C, strain doa4, stronger effect = lower value 1.01 | locus YDR137W, strain rgp1, stronger effect = lower value 0.912 | locus YDR159W, strain sac3, stronger effect = lower value 0.987 | locus YDR195W, strain ref2 0.971 | locus YDR297W, strain sur2, stronger effect = lower value 0.983 | locus YDR334W, strain swr1, stronger effect = lower value 0.995 | locus YDR335W, strain msn5, stronger effect = lower value 1.01 | locus YDR392W, strain spt3, stronger effect = lower value 0.984 | locus YEL003W, strain gim4, stronger effect = lower value 0.969 | locus YEL037C, strain rad23, stronger effect = lower value 0.981 | locus YEL061C, strain CIN8 (second series), stronger effect = lower value 0.98 | locus YER015W, strain faa2, stronger effect = lower value 0.986 | locus YER016W, strain bim1, stronger effect = lower value 0.98 | locus YER111C, strain swi4, stronger effect = lower value 0.972 | locus YER155C, strain BEM2 (second series), stronger effect = lower value 0.97 | locus YFR010W, strain ubp6, stronger effect = lower value 1 | locus YGL167C, strain pmr1, stronger effect = lower value 0.967 | locus YGL173C, strain kem1, stronger effect = lower value 0.979 | locus YGL227W, strain vid30, stronger effect = lower value 0.988 | locus YGL240W, strain doc1, stronger effect = lower value 0.989 | locus YGL253W, strain hxk2, stronger effect = lower value 1 | locus YHR013C, strain ard1, stronger effect = lower value 1.07 | locus YHR027C, strain rpn1, stronger effect = lower value 0.987 | locus YHR030C, strain SLT2, stronger effect = lower value 0.961 | locus YHR079C, strain IRE1, stronger effect = lower value 0.956 | locus YHR142W, strain chs7, stronger effect = lower value 1.01 | locus YJL092W, strain hpr5, stronger effect = lower value 0.98 | locus YJL095W, strain BCK1 (second series), stronger effect = lower value 0.983 | locus YJL095W, strain BCK1, stronger effect = lower value 0.98 | locus YJL115W, strain asf1, stronger effect = lower value 1 | locus YJL129C, strain trk1, stronger effect = lower value 0.959 | locus YJL154C, strain vps35, stronger effect = lower value 0.97 | locus YJL164C, strain tpk1, stronger effect = lower value 0.976 | locus YJL166W, strain qcr8, stronger effect = lower value 0.991 | locus YJL187C, strain SWE1, stronger effect = lower value 0.984 | locus YJR066W, strain TOR1, stronger effect = lower value 0.982 | locus YKL160W, strain elf1, stronger effect = lower value 0.988 | locus YKR026C, strain gcn3, stronger effect = lower value 1 | locus YKR091W, strain srl3, stronger effect = lower value 0.983 | locus YLL001W, strain dnm1, stronger effect = lower value 1.01 | locus YLL026W, stronger effect = lower value 0.977 | locus YLL041C, strain sdh2, stronger effect = lower value 0.991 | locus YLR027C, strain aat2, stronger effect = lower value 0.983 | locus YLR113W, strain HOG1, stronger effect = lower value 0.932 | locus YLR221C, strain rsa3, stronger effect = lower value 0.992 | locus YLR258W, strain gsy2, stronger effect = lower value 0.982 | locus YLR262C, strain YPT6 (second series), stronger effect = lower value 0.95 | locus YLR320W, strain mms22, stronger effect = lower value 0.963 | locus YLR342W, strain FKS1, stronger effect = lower value 0.982 | locus YLR357W, strain rsc2, stronger effect = lower value 1.09 | locus YLR370C, strain arc18, stronger effect = lower value 0.975 | locus YLR384C, strain iki3, stronger effect = lower value 0.975 | locus YML120C, strain ndi1, stronger effect = lower value 0.961 | locus YMR058W, strain fet3, stronger effect = lower value 0.989 | locus YMR125W, strain sto1, stronger effect = lower value 0.993 | locus YMR129W, stronger effect = lower value 0.979 | locus YMR205C, strain PFK2, stronger effect = lower value 0.971 | locus YMR231W, strain pep5, stronger effect = lower value 0.995 | locus YNL071W, strain lat1, stronger effect = lower value 0.968 | locus YNL183C, strain NPR1, stronger effect = lower value 0.941 | locus YNL209W, strain ssb2, stronger effect = lower value 0.998 | locus YNL248C, strain rpa49, stronger effect = lower value 1.07 | locus YNL322C, strain KRE1 (second series), stronger effect = lower value 0.981 | locus YNR049C, strain mso1, stronger effect = lower value 0.978 | locus YOR001W, strain rrp6, stronger effect = lower value 1 | locus YOR070C, strain gyp1, stronger effect = lower value 0.986 | locus YOR080W, strain dia2, stronger effect = lower value 0.994 | locus YOR083W, strain WHI5, stronger effect = lower value 0.981 | locus YOR106W, strain vam3, stronger effect = lower value 1.03 | locus YOR231W, strain MKK1, stronger effect = lower value 0.938 | locus YOR265W, strain rbl2, stronger effect = lower value 0.985 | locus YOR270C, strain vph1, stronger effect = lower value 1.02 | locus YOR290C, strain snf2, stronger effect = lower value 1.02 | locus YPL051W, strain arl3, stronger effect = lower value 0.992 | locus YPL078C, strain atp4, stronger effect = lower value 0.996 | locus YPL106C, strain sse1, stronger effect = lower value 0.987 | locus YPL240C, strain hsp82, stronger effect = lower value 0.986 | locus YPL256C, strain CLN2, stronger effect = lower value 0.894

NC1(C(=O)O)CCCCC1
inactive: locus YAL040C, strain CLN3, stronger effect = lower value 0.993 | locus YDR363W, strain ESC2, stronger effect = lower value 0.98 | locus YER002W, strain NOP16, stronger effect = lower value 1.01 | locus YJR075W, strain HOC1, stronger effect = lower value 0.992 | locus YMR263W, strain SAP30, stronger effect = lower value 0.995 | locus YNL153C, strain GIM3, stronger effect = lower value 0.982 | locus YNL175C, strain NOP13, stronger effect = lower value 1.01 | locus YNL197C, strain WHI3, stronger effect = lower value 0.992 | locus YNL224C, strain SQS1, stronger effect = lower value 0.98 | locus YOR083W, strain WHI5 (second series), stronger effect = lower value 0.981
